Test: small-molecule microarray binders of probe aCHRDL2, primary screen, biochemical, biotinylated probe, 635/667 nm fluorescence (AID 1100)
Settings: higher = more signal

Row | SMILES | composite z-score
1 | CC(C)C(=C=CC[C@@H](O)c1cccc(OCCO)c1)C[C@@H](O)c1ccccn1 | -0.315
2 | C=C(CCCC)C(=O)CC[C@H](OC(C)=O)c1ccc(OCCO)cc1 | 0.0984
3 | C=C(CCCC)/C(=C/C[C@H](OC(C)=O)c1ccc(OCCO)cc1)c1cc(C(=O)OC)ccc1OC | 0.104
4 | COc1cc2c(cc1O)C(c1ccc(CN3CCCC3)cc1)N(C)CC2 (stereo not given) | -0.275
5 | CC(C)[Si]1(C(C)C)OCc2cc(-c3ccc(-c4ccc(Cl)c(Cl)c4)o3)nc(CCc3ccccc3)c21 | -0.17
6 | [N-]=[N+]=Nc1ccccc1[C@@H]1OC(c2ccc(OCCCO)cc2)=N[C@]1(Cc1ccccc1)C(=O)NCc1ccccc1 | 1.37
7 | C=C(C)[C@@H]1CC=C(C(O)C2C=CC3C(=O)N(c4ccccc4)C(=O)C3N2Nc2ccc(C#N)cc2)CC1 (stereo not given in full) | 1.15
8 | CCOC(=O)C1=C[C@@H](C(C)(C)C)N(S(=O)(=O)c2ccc(C)cc2)[C@H]1c1ccc(C)cc1 | 0.517
9 | CCOC(=O)C[C@H]1[C@H](OC(=O)c2ccccc2-c2ccccc2)[C@@H](NC(=O)c2ccccc2)c2cc(OCCCO)ccc2N1C(=O)c1ccccc1 | -0.375
10 | O=C1C2C=CC(C(O)C=Cc3ccc([N+](=O)[O-])cc3)N(Nc3ccccc3)C2C(=O)N1c1ccccc1 (stereo not given) | 0.689

From PubChem BioAssay
